Screens as filed in PubChem.
This is a sample that favours compounds with a hit; in the whole collection about 2.3% have one here.
Mcl1-Noxa inh – disrupts binding of human Mcl-1 to Noxa peptide; hit rate 1.5% among 220,000; Q07820; TR-FRET Mcl-1/Noxa peptide binding, 2 h; AID 1022; inhibition, % at 21.7 µM;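 active = compounds that cut the protein-peptide binding signal by more than 50% relative to plate controls in a single-dose test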;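 note: His-tagged Mcl-1 with rhodamine Noxa BH3 peptide and terbium anti-His antibody; 0% = Mcl-1 plus Noxa peptide wells and 100% = peptide-only wells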
Target sequence (Q07820 whole entry, looked up): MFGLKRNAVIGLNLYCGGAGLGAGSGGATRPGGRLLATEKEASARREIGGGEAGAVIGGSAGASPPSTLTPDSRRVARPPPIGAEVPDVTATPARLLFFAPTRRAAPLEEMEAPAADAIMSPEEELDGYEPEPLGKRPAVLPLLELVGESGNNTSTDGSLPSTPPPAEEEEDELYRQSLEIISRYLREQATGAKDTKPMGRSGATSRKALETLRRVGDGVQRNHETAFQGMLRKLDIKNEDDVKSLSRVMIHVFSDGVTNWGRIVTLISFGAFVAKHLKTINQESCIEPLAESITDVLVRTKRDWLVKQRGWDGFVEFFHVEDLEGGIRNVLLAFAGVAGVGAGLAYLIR
BCLXL inh – blocks human Bcl-xL binding to Bim BH3 peptide | Q07817 | hit rate 0.7% among 320,000 | inhibition, % at 10.9 µM | GST-Bcl-xL / FITC-Bim BH3 peptide fluorescence polarization;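 active = inhibition above the mean of all tested compounds plus 3 SD, cutoff set per campaign, cut at about 30% in these data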;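 note: 0% = DMSO wells and 100% = unlabeled Bim-BH3 peptide competitor; inhibitors lower millipolarization by displacing the labeled peptide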
Target sequence (Q07817 whole entry, looked up): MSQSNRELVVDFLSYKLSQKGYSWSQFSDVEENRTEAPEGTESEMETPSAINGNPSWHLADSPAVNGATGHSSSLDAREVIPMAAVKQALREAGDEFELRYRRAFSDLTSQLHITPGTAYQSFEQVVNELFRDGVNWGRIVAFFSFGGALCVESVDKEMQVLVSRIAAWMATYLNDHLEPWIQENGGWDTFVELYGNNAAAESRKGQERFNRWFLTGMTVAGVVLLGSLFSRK
Mcl1-Bid inh – Mcl-1/Bid interaction inhibition | Q07820 | TR-FRET Mcl-1/Bid-Dy647 peptide binding, 1536-well | inhibition, % at 21.7 µM | hit rate 0.97% among 220,000 | AID 1021;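 active = compounds that cut the binding signal by more than half at the single screening dose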;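 note: His-tagged Mcl-1 with europium anti-His antibody binding Bid BH3 peptide; 0% = Mcl-1 plus peptide wells and 100% = peptide-only wells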
Bim-Mcl-1 – human Bim-Mcl-1 interaction inhibition. Q07820. Bead-based flow cytometry, Bim peptide-Mcl-1 binding. inhibition, % at 10 µM. hit rate 0.1% among 190,000. AID 1009; in the data active = inhibition above about 40%;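 note: 0% = no compound tracer wells and 100% = peptide blocker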
GLD-1 RNA inh – GLD-1-TGE RNA interaction inhibition (C. elegans) | Q17339 | purified GLD-1 + fluorescein TGE RNA, fluorescence polarization | inhibition, % at 5.96 µM | hit rate 0.44% among 320,000;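 active = percent inhibition above a per-plate cutoff, the plate mean of test compounds plus 3 SD, cut at about 30% in these data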;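 note: 0% = DMSO wells with GLD-1 and probe and 100% = wells lacking GLD-1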
MCL1-BIM inh – MCL1-BIM-BH3 interaction inhibition (human). hit rate 0.68% among 320,000. GST-MCL1 / FITC-Bim-BH3 fluorescence polarization. inhibition, % at 10.9 µM. AID 2057;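 active = inhibition above the mean inhibition of all tested compounds plus 3 SD, set per campaign, cut at about 40% in these data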;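 note: 0% = DMSO wells and 100% = unlabeled Bim-BH3 peptide control; higher means more loss of mP so more displacement of Bim peptide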
Numbers without * were called inactive; / = no result shown.

SMILES	Mcl1-Noxa inh	BCLXL inh	Mcl1-Bid inh	Bim-Mcl-1	GLD-1 RNA inh	MCL1-BIM inh
CN1CCc2c(sc(NC(=O)c3ccco3)c2C(N)=O)C1	/	8	/	/	-12	2
Cc1nc(NCc2ccc3c(c2)OCO3)c2nnn(Cc3ccccc3)c2n1	-2	2	33	-3	5	-6
CCc1ccc(CCC(=O)Nc2sc3c(c2C#N)CCCC3)o1	10	2	-58	5	-1	9
CC(=O)Nc1ccc(S(=O)(=O)Oc2cccc(/C=N/N=C3/NC(=O)C(CC(=O)O)S3)c2)cc1 (centres undefined)	8	7	-22	2	10	7
COc1ccc(CNC(=O)COC(=O)c2ccc(C(=O)c3ccccc3)cc2)cc1	/	/	/	/	-6	/
Cc1cc(S(=O)(=O)NCc2ccccc2)ccc1OCC(=O)NCc1ccncc1	/	3	/	/	4	3
O=C(COC(=O)Cc1ccc([N+](=O)[O-])cc1)NCc1ccc2c(c1)OCO2	/	/	/	/	-1	/
COc1ccc(CN2CCN(S(=O)(=O)c3ccccc3)CC2)cc1Br	48	6	64*	-1	-6	7
N=C1/C(=C\c2coc3ccccc3c2=O)C(=O)N=C2SC(c3ccncc3)=NN12	61*	-28	-159	/	-84	-38
CCOC(=O)c1c(-c2ccccc2)csc1NC(=S)NC	55*	3	-58	-11	5	2
O=C1c2cccnc2C(Nc2ccc(Br)cc2)N1Cc1cccs1 (centres undefined)	28	1	62*	1	10	0
Cc1ccccc1C(=O)Nc1ccnn1C1CCN(C(=O)c2cnsn2)CC1	/	2	/	/	-3	8
Cc1ccc(-c2nnc(N3CC(C)OC(C)C3)c3ccccc23)cc1 (centres undefined)	3	-2	91*	-3	-5	-1
O=C(CCS(=O)(=O)c1ccccc1)Nc1ccc(-c2nc3ccccc3s2)c(O)c1	22	36*	-10	-3	2	-1
CCc1nc2oc3cc(OC)ccc3c(=O)c2c(=O)n1Cc1ccco1	29	17	8	1	1	21
CCc1nc2oc3ccccc3c(=O)c2c(=O)n1-c1ccc(C)cc1	54*	13	-19	/	-4	20
Cc1cc(C)c(S(=O)(=O)NCc2cn3c(C)csc3n2)cc1C	76*	6	3	0	-1	3
CC(C)OC(=O)C[N+](C)(C)CCN1C(=O)C2C(c3ccccc3)C=CC(c3ccccc3)C2C1=O (centres undefined)	0	0	-14	1	55*	14
CCOC(=O)C1CCN(S(=O)(=O)c2ccc3c4c(cccc24)C(=O)N3CC)CC1	/	/	/	/	7	/
O=C(O)CSCC(=O)Nc1ccc(-c2nc3ccccc3s2)cc1	56*	8	-10	/	-6	1
CC(c1ccccc1)N1CC(C(=O)Nc2nccs2)CC1=O (centres undefined)	/	1	/	/	5	2
CCCCn1c(NCc2ccc(N(C)C)cc2)nc2ccccc21	89*	0	-30	/	1	0
COc1cc(/C=C(\C#N)c2nc(-c3cc4ccccc4oc3=O)cs2)ccc1O	59*	2	64*	-1	-7	3
O=C(Cn1nc2ccccc2n1)N/N=C/c1cc(Cl)cc([N+](=O)[O-])c1O	38	/	-39	3	/	/
COc1ccc(OCC(O)CNC(=O)c2ccc(Br)cc2)cc1 (centres undefined)	-20	4	2	-2	4	4
SMILES	Mcl1-Noxa inh	BCLXL inh	Mcl1-Bid inh	Bim-Mcl-1	GLD-1 RNA inh	MCL1-BIM inh
CCN(CC)CCCN1C=C2C(=O)C(C)(OC(=O)CCC(=O)OC)C(=O)C(Br)=C2C=C1c1ccc(OC)cc1 (centres undefined)	/	31*	/	/	14	30
COc1cccc(/C=N/NC(=O)c2cc3c(OC)cccc3[nH]2)c1O	59*	-4	-36	-4	-24	-5
CCn1c(SCC(=O)N2CCOCC2)nc2oc3c(Cl)cc(Cl)cc3c(=O)c2c1=O	54*	18	-66	0	3	21
CCc1ccc(CNC(=O)CCc2cn(C)c3ccccc23)cc1	/	2	/	/	-1	-6
COc1ccc(/C=C/C(=O)OCC(=O)Nc2ccc(N3CCOCC3)cc2)cc1	-3	5	-1	0	-2	1
O=c1c(-c2ccco2)[n+]([O-])c2ccccc2n1OCc1c(F)cccc1F	33	2	5	/	10	-6
CN1C(=S)N(c2cccnc2)C(=O)/C1=C\c1ccc(N(C)C)cc1	-17	/	83*	0	/	/
O=C(Nc1ccc(C2=NCCN2)cc1)c1ccc(Cl)c(C(=O)Nc2ccc(C3=NCCN3)cc2)c1	57*	4	0	/	-4	-5
CCOC(=O)C1=C(C)N(C)C(=O)NC1c1cccc([N+](=O)[O-])c1 (centres undefined)	/	3	/	/	3	-3
CCOC(=O)CC(=O)CSC1=C(C#N)C(c2ccccc2OC)CC(=O)N1 (centres undefined)	11	31*	0	-2	2	-9
c1cc(C(c2nnnn2C2CCCCC2)N2CCN3CCCC3C2)ccn1 (centres undefined)	-3	37*	-25	12	28	39
Cc1ccc(NC(=O)C2CCCN2C(=O)OCc2ccccc2)cc1F (centres undefined)	/	0	/	/	-8	3
COc1ccc(C2C=C(c3ccc(Cl)cc3)Nc3nc(NC(C)=O)nn32)cc1 (centres undefined)	17	139*	-117	0	119*	158*
COc1ccc(N=C2NC(=O)/C(=C/C=C/c3ccccc3)S2)cc1	-12	10	-19	/	0	4
CC(C)N1CN(c2ccccc2)C(=S)N(c2ccccc2)C1	6	2	-34	/	-4	6
COC(=O)c1ccc(OCCCCN2CC(C)OC(C)C2)cc1 (centres undefined)	32	-4	52*	-1	-5	-11
COc1ccccc1N1CCN(C2CC(=O)N(c3ccc(Cl)cc3)C2=O)CC1 (centres undefined)	/	-2	/	/	-7	-2
Cc1ccc(Cn2c(=N)c(C(=O)NCc3ccco3)cc3c(=O)n4ccccc4nc32)cc1	80*	15	3	-1	-1	22
CN(C)c1ccc(N2CC(C)(C)C2=O)cc1	63*	3	-46	-3	14	8
Cc1ccc(C2NC(=O)NC(O)(C(F)(F)F)C2C(=O)c2ccccc2)o1 (centres undefined)	-14	0	-6	13	-3	5
Cc1c(NC(=O)c2ccc(S(=O)(=O)N(C)c3ccccc3)cc2)c(=O)n(-c2ccccc2)n1C	-2	3	-15	0	1	7
O=C(CN(C1CCCCC1)S(=O)(=O)c1ccccc1)N1CCCC1	1	2	-28	1	0	10
COc1ccc(CN2CCN(c3ccccn3)CC2)c(OC)c1	24	-1	56*	0	-5	5
